Compounds with a hit are over-represented: about 0.49% of the library has one in this group of screens.
EPAC1 agonist = qHTS for Agonist of cAMP-regulated guanine nucleotide exchange factor 3 (EPAC1): primary screen; Rap guanine nucleotide exchange factor 3 (Homo sapiens), O95398; EPAC1 agonist qHTS, biochemical assay; response scale: 100% = response to 6.5 mM cAMP; Potency, µM (titrated, usually from 154 µM), for inactives: at the highest dose activation, hits mostly activators; 360,000 compounds, 0.073% hits; AID 720707, 2013; note: nearly all actives have a fitted effect of over 60% in size
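Nucleotide exchange by EPAC1 (100 nM) on Rap1B–BODIPY-GDP (250 nM) in the presence of 50 uM GDP is tracked fluorescently at 480/540 nm over 30 min. Signals are normalized to a 6.5 mM cAMP control.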
EPAC1 antagonist = qHTS for Antagonist of cAMP-regulated guanine nucleotide exchange factor 3 (EPAC1): primary screen; Rap guanine nucleotide exchange factor 3 (Homo sapiens), O95398; EPAC1 GEF assay, Rap1b-BODIPY-GDP exchange fluorescence; Potency, µM (titrated, usually from 115 µM), inactives show top-dose activity change, negative = inhibition, most hits filed as inhibitors; 360,000 compounds, 0.14% hits;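 note: plate controls were vehicle for no effect and positive control for full effect; nearly all actives have a fitted effect of over 50% in size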
EPAC2 agonist = qHTS for Agonist of cAMP-regulated guanine nucleotide exchange factor 4 (EPAC2): primary screen | 360,000 compounds, 0.079% hits | Potency, µM (titrated, usually from 154 µM), for the others: top-dose activation, hits mostly activators | EPAC2 activation, biochemical qHTS; response scale: 100% = 6.5 mM cAMP response | Rap guanine nucleotide exchange factor 4 (Homo sapiens), Q8WZA2 | AID 720711, 2013; note: nearly all actives have a fitted effect of over 50% in size
Target sequence (Q8WZA2 whole entry, looked up): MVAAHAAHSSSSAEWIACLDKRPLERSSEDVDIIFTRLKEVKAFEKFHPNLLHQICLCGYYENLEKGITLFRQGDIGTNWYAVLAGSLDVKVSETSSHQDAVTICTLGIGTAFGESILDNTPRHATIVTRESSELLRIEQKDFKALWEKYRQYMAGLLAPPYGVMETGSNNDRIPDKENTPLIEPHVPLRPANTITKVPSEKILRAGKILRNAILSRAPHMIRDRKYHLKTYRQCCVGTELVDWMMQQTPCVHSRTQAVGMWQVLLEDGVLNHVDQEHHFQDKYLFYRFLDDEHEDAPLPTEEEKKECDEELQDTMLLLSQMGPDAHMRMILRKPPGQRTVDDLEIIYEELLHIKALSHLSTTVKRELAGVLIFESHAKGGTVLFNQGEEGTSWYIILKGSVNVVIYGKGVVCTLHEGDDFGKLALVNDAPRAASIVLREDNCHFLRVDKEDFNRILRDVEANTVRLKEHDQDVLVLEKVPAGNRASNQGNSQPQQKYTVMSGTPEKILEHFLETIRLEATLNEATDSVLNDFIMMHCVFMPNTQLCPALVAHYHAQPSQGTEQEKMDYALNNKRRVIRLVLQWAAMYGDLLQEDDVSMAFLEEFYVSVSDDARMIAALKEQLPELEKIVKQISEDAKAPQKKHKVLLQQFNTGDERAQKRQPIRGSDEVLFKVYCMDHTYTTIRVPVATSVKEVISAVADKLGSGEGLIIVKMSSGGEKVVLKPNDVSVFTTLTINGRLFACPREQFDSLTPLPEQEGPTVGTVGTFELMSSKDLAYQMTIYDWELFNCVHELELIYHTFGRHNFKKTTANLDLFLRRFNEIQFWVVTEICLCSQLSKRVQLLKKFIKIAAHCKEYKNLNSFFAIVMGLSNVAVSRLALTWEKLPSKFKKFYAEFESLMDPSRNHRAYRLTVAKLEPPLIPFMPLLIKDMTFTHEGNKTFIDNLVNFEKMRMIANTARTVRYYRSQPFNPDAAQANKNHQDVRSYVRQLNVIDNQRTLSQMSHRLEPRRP
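Nucleotide exchange monitored as fluorescence drop when BODIPY-GDP leaves Rap1B. Reaction: 100 nM EPAC2, 250 nM RAP1B-BODIPY-GDP, 50 uM GDP, room temperature, kinetic read over 30 min. Activity expressed relative to 6.5 mM cAMP.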
EPAC2 antagonist = qHTS for Antagonist of cAMP-regulated guanine nucleotide exchange factor 2 (EPAC2): primary screen. EPAC2 GEF exchange of Rap1B-BODIPY-GDP, fluorescence. Potency, µM (highest dose often 114 µM), without a hit: top-dose activity, negative = inhibition, most hits filed as inhibitors. 360,000 compounds, 0.18% hits; note: % is set by controls: 0 for no effect and ±100 for the full control effect; nearly all actives have a fitted effect of over 45% in size
USP1-UAF1 inh = Inhibitors of USP1/UAF1: Primary Screen; Ubiquitin carboxyl-terminal hydrolase 1 (Homo sapiens), O94782; Potency, µM (series often up to 57.1 µM), for inactives: top-dose activity change, negative = inhibition, most hits filed as inhibitors; 390,000 compounds, 0.23% hits; recombinant USP1/UAF1, Ub-Rhodamine cleavage fluorescence; note: % is set by controls: 0 for no effect and ±100 for the full control effect; nearly all actives have a fitted effect of over 60% in size
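Step one: compound is pinned into 1nM USP1/UAF1 in HEPES pH 7.8 buffer with TCEP. Step two: 15 min room-temperature incubation. Step three: Ub-Rho (150nM final) starts cleavage, tracked by fluorescence over six one-minute reads.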
An asterisk follows results filed as active; ? = inconclusive; · = no result given; [ ] = another dose, or the depositor's remark. Calls come from the whole dose curve; as a rule, active = well fitted curve in the direction sought with a large enough effect; inconclusive = small, poorly fitted or top-dose-only effect, or another doubt; inactive = no such curve, though single readings can be large; an effect the other way counts as inactive or inconclusive. Potency is the fitted concentration of half-maximal effect.

SMILES | EPAC1 agonist | EPAC1 antagonist | EPAC2 agonist | EPAC2 antagonist | USP1-UAF1 inh
CC(=O)N1CCCc2cc(S(=O)(=O)N(C)CC(=O)Nc3ccc(C(C)C)cc3)ccc21 | · | · | · | · | -17%
COCCCNc1ncnc2c1cnn2-c1ccc(F)cc1 | · | · | · | · | -13%
C[C@@H]1CN([C@H](C)CO)S(=O)(=O)c2ccc(Br)cc2O[C@@H]1CN(C)Cc1ccc(-c2ccccc2)cc1 | -10% | -3% | 8% | 0% | 25µM*
CCC(=O)NC(c1ccc(C)cc1)c1ccc2cccnc2c1O (stereo not drawn) | -6% | -25% | -1% | 16µM* | -12%
CC[n+]1c(/C=C/C=C/N(C(C)=O)c2ccccc2)sc2ccccc21 | ? | 18% | 100µM* | 92% | 32µM*
C#CCOCCOCCOCCNc1nc(N2CCN(C(=O)CCCCCCCCCCNC(=O)Cn3cc(CCCCCN)nn3)CC2)nc(N2CCN(C(=O)CCCCCCCCCCNC(=O)Cn3cc(C[C@@H](C)O)nn3)CC2)n1 | 23% | 35µM* | ? | ? | ?
Oc1ccc(Br)cc1CNc1cccc2cccnc12 | 10% | 12% | 13% | ? | ?
C=CCSc1nc2ccccc2c(=O)n1C1CCOC(C)(C)C1 (stereo not drawn) | -2% | -4% | 7% | ? | -14%
CC(C)(C)C(=O)Cn1c(=O)n(-c2ccc(Cl)cc2)c(=O)c2c3c(sc21)CCCC3 | · | · | · | · | -26%
CCc1ccc(NC(=O)CC2C(=O)N(c3cccc(OC)c3)C(=O)N2C2CCCC2)cc1 (stereo not drawn) | · | · | · | · | -3%
CCN(c1ccccc1C)S(=O)(=O)c1nnc(NC(=O)c2ccccc2C)s1 | · | · | · | · | -4%
Nc1cccc(N2C(=O)c3cccc4c(N)ccc(c34)C2=O)c1 | 100µM* | 97% | 89µM* | 152% | 28µM*
COc1cccc(S(=O)(=O)N(C)C[C@H]2Oc3cc(Br)ccc3S(=O)(=O)N([C@@H](C)CO)C[C@H]2C)c1 | 8% | -15% | 3% | ? | 18µM*
Cc1ccc(O)c(NC(=O)c2ccc(Br)c(S(=O)(=O)N3CCCCC3)c2)c1 | · | · | · | · | -3%
Cc1ccc(NC(=O)CCc2c(C)nc3nc(C)nn3c2C)c(Cl)c1 | · | · | · | · | -24%
Cc1cc(NC(=O)C(C)SCC(=O)O)no1 (stereo not drawn) | 16% | -2% | 9% | -3% | -23%
CCOC(=O)CC1C(=O)NCCN1c1nc2ccc(C)cn2c(=O)c1/C=C1\SC(=S)N(CC(C)C)C1=O (stereo not drawn) | 9% | 30% | ? | 0% | 13µM*
Cc1ccc([C@H]2C(C(=O)O)=CC[C@@H](c3cccs3)N2S(=O)(=O)c2ccc(C)cc2)cc1 | -4% | -14% | 4% | -30% | -13%
CCN(CC)C(=O)Cn1c(=O)n(CCc2ccccc2)c(=O)c2ccccc21 | · | · | · | · | -24%
Cc1ccc(NC(=O)c2c(NC(=O)C(F)(F)F)sc3c2CCCCC3)cc1 | · | · | · | · | -19%
COc1cc(N(C)C)ccc1C=c1c2ccccc2n2c1cc(-c1ccccc1)[n+]2C | -7% | -22% | -3% | -26% | ?
COc1ccccc1NC(=O)COC(=O)c1ccc([N+](=O)[O-])s1 | 8% | 11µM* | 5% | ? | 14µM*
Cn1c(=O)n(C)c2cc(N3CCOCC3)c(NS(=O)(=O)c3ccc(Br)cc3)cc21 | · | · | · | · | -5%
CCN(CC)c1ccc(C=C2C(=O)OC(c3ccccc3)OC2=O)cc1 (stereo not drawn) | 0% | -3% | 0% | 10% | -9%
Cc1ccc(CN2CCC(CNC(=O)c3cnn(-c4ccccc4)c3C3CCN(C(=O)OC(C)(C)C)CC3)CC2)cc1 | · | · | · | · | -11%
SMILES | EPAC1 agonist | EPAC1 antagonist | EPAC2 agonist | EPAC2 antagonist | USP1-UAF1 inh
Cc1ccc(NS(=O)(=O)c2ccc3[nH]c4c(c3c2)CCCCC4)cc1 | · | · | · | · | -16%
CCCC(=O)OC1CC(C)N(C(=O)c2ccccc2)c2ccc(C)cc21 (stereo not drawn) | 8% | 2% | 12% | 25µM* | -24%
CC(=O)Nc1ccc(S(=O)(=O)Nc2nccs2)cc1 | 1% | -2% | -2% | -11% | -12%
CCOC(=O)C1=C(C)N=c2sc(=Cc3ccc(OCC(=O)O)cc3)c(=O)n2C1c1ccc(Cl)cc1 (stereo not drawn) | -42% | ? | -14% | 60% | ·
Nc1nnc(CC(=O)N/N=C/c2cc([N+](=O)[O-])cc(Br)c2O)s1 | -8% | 50µM* | -2% | -1% | -8%
O=C(/C=C/c1ccco1)Nc1cccc(C(=O)Nc2ccccc2C(=O)O)c1 | -8% | 50µM* | -7% | -9% | -19%
C#CCOCCOCCOCCNc1nc(N2CCN(C(=O)CCCCCCCCCCNC(=O)[C@H](CCCCN)n3cc(C)nn3)CC2)nc(N2CCN(C(=O)CCCCCCCCCCNC(=O)[C@H](CCCN=C(N)N)n3cc(C[C@@H](C)CC)nn3)CC2)n1 | 5% | 50µM* | 19% | -21% | ?
CCN(CC)c1ccc(/C=C/C(=O)c2ccc(Br)cc2)cc1 | 100µM* | 313% | 100µM* | 364% | 28µM*
CCc1ccc(S(=O)(=O)/N=C2\C=C(Nc3ccc(O)cc3)C(=O)c3ccccc32)cc1 | -3% | ? | 11% | -24% | 10µM*
Cc1c(C(=O)N2CCCCCC2)c(S(=O)(=O)Nc2cccc(C#N)c2)c(C)n1C | · | · | · | · | 1%
Cc1ccc(CCNC(=O)c2ccc(CS(=O)(=O)c3ccc(Br)cc3)o2)cc1 | · | · | · | · | -25%
CCOC(=O)C1=C(N)c2ccccc2CC1C1CCCC1 (stereo not drawn) | -13% | -6% | 0% | 16µM* | -24%
COc1ccc(CNC(=O)CCCN2C(=O)COc3ccc(C)cc32)cc1 | · | · | · | · | -10%
Cc1ccc(-c2cc3c(nn2)-c2ccccc2C3=O)cc1 | 11% | -2% | 1% | -2% | -19%
Cc1cc(/C=C2\SC(=S)NC2=O)c(C)n1C | 0% | ? | -6% | -2% | -19%
CCN(CC)c1nc(N)c2c(N)nc3c(c2c1C#N)CC(c1ccccc1)O3 (stereo not drawn) | 10% | -1% | 9% | -9% | -12%
COc1ccc(OC)c(-c2csc(NC(=O)COC(=O)c3ccc(NC(=O)CC#N)cc3)n2)c1 | 10% | 79µM* | 1% | 0% | -11%
CCc1cccc2cc3c(N)c(C(=O)Nc4ccc(S(=O)(=O)N5CCCC5)cc4)sc3nc12 | -324% | 50µM* | -100% | 56µM* | 220%
CCN(CC)CCCNC(=O)C1CCN(S(=O)(=O)CC)CC1 | · | · | · | · | 15%
COc1cc(-c2c(CCO)sc3ccccc23)cc(OC)c1OC | 0% | -4% | 7% | 47µM* | ·

High-throughput results (PubChem BioAssay)
